The values below come from PubChem BioAssay AID765 (NMMLSC, 2007).

One may read the inhibition as the drop in the measured response relative to a control, in per cent.

A number with no mark means an inactive call. The source made the active and inactive calls. Cut-off read from the data, not from the text of the source: active = inhibition above about 31%; inactive = the rest.

The test deals with N-formyl peptide receptor 2 (Homo sapiens) (UniProt P25090). In words: FPRL1 fluorescent ligand binding inhibitors, cell-based, flow cytometry, single concentration (AID 765). Particulars: FPRL1-expressing cells, stronger effect = higher value; at 5.1 µM unless noted. (Flow cytometry measures light scatter and fluorescence of single cells or particles in a stream.)
Chain of N-formyl peptide receptor 2 (Homo sapiens) (P25090 whole entry, looked up): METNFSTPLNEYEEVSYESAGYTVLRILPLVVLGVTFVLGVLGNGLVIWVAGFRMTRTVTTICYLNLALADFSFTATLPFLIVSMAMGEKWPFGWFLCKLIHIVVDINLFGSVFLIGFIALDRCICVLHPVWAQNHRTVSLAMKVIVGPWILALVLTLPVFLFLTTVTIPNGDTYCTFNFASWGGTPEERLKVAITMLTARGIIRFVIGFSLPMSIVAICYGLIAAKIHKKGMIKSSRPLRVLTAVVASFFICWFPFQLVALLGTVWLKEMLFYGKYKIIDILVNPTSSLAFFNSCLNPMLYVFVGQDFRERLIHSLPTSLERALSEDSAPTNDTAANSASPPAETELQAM
`COc1ccc(-c2cc(C(F)(F)F)nc(N3CCN(C(c4ccccc4)c4ccccc4)CC3)n2)cc1OC`: the inhibition is 25.4% [at 4.2 µM].

On to `Clc1cccc(-c2nc(N3CCN(c4ccccn4)CC3)nc3c2COc2ccccc2-3)c1`, for which the inhibition was -0.8% [at 4.9 µM].

Regarding `Clc1cccc(-c2nc(N3CCN(c4ccccc4)CC3)nc3c2COc2ccccc2-3)c1`, the inhibition is -0.8% [at 4.9 µM].

As to `CC(N)C(=O)N1CCN(c2nc(-c3ccccc3)c3cc([N+](=O)[O-])ccc3n2)CC1` (configuration not stated), the inhibition is 3.9% [at 5.5 µM].

Turning to `CC1(C)CC(=O)c2cnc(N3CCN(Cc4ccc5c(c4)OCO5)CC3)nc2C1`, the inhibition was -3.3% [at 5.6 µM].

Consider `CCCC(=O)Nc1cc(-c2cn3cccnc3n2)ccc1OC`, for which the inhibition is 2.2% [at 7.2 µM].

As for `O=C(c1ccccc1)N1CCN(c2nc(-c3ccccc3)c3cc([N+](=O)[O-])ccc3n2)CC1`, the inhibition was 18.8%.

For `O=C(O)CCC(=O)N1CCN(c2nc(-c3ccccc3)c3cc([N+](=O)[O-])ccc3n2)CC1`, the inhibition was 3.6%.

On to `COc1ccc(-c2cn3cccnc3n2)cc1NC(=O)C1CC1`, for which the inhibition is 71.5% [at 7.2 µM] (active).

As to `Cc1ccc(-c2cc(C(F)F)nc(N3CCN(c4cccc(Cl)c4)CC3)n2)cc1`, the inhibition was -3.5% [at 5.4 µM].

As for `FC(F)(F)c1cc(-c2cccs2)nc(N2CCN(Cc3ccccc3)CC2)n1`, the inhibition was 12.5% [at 5.5 µM].

In the case of `COc1ccc(-c2cn3cccnc3n2)cc1NC(=O)c1ccc(Br)o1`, the inhibition was -10% [at 5.4 µM].
